Assay [1] relates to chicken Androgen Receptor (AR), gene 422165. Briefly: ATG_chAR_XSP1: Attagene TRANS-FACTORIAL Multi-Species (XSP1) HepG2 Assay for chicken Androgen Receptor (AR) (AID 2283768; active means hit-call score of the fitted dose curve at least 0.9, where 1 is the maximum). An outline of the steps: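 HepG2 cells transiently transfected with multiplexed GAL4-UAS reporter units expressing chimeric chicken AR-Gal4; 3 nM 6-alpha-fluorotestosterone for partial AR stimulation; 24 h after dosing, reporter mRNA by RT-PCR and capillary electrophoresis, gain-of-signal versus DMSO.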

Assay [2] relates to zebrafish Androgen Receptor (AR), gene 100005148. Briefly: ATG_zfAR_XSP1: Attagene TRANS-FACTORIAL Multi-Species (XSP1) HepG2 Assay for zebrafish Androgen Receptor (AR) (AID 2283771; active means hit-call score of the fitted dose curve at least 0.9, where 1 is the maximum). An outline of the steps: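 HepG2 cells were transiently transfected with a zebrafish AR-GAL4 reporter system and partially stimulated with 3 nM 6-alpha-fluorotestosterone. Reporter mRNA was measured after 24 h dosing by RT-PCR with capillary electrophoresis, and gain-of-signal was fitted relative to DMSO.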

Assay [3] concerns turtle Androgen Receptor (AR), gene 101947425. Briefly: ATG_trAR_XSP1: Attagene TRANS-FACTORIAL Multi-Species (XSP1) HepG2 Assay for turtle Androgen Receptor (AR) (AID 2283786; active means hit-call score of the fitted dose curve at least 0.9, where 1 is the maximum). A digest of the protocol:
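HepG2 cells transiently transfected with a turtle AR–GAL4 chimera and GAL4-UAS reporter, co-treated with 3 nM 6-alpha-fluorotestosterone for partial stimulation. Reporter mRNA is quantified at 24 h by RT-PCR and capillary electrophoresis, gain-of-signal versus DMSO.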

Read-out in assay [4]: Plasminogen activator inhibitor-1 (PAI1), SERPINE1 (gene 5054)
Briefly: BSK_CASM3C_PAI1: BioMAP Diversity Plus: CASM3C Assay for Plasminogen activator inhibitor-1 (PAI1) Biomarker Activity (AID 2284284).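 Further: PAI-1 protein level measured by ELISA 24 h after dosing.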 The settings on record: primary human coronary artery smooth muscle cells.

Read-out in assay [5]: Monocyte Chemoattractant Protein-1 (MCP1), CCL2 (gene 6347)
Kind of assay: BSK_hDFCGF_MCP1: BioMAP Diversity Plus: hDFCGF Assay for Monocyte Chemoattractant Protein-1 (MCP1) Biomarker Activity (AID 2284285). Particulars: primary human foreskin fibroblasts. An outline of the steps: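 Human foreskin fibroblasts (hDFCGF system) were exposed to compound and secreted MCP-1 was measured by ELISA after 24 hours. Activity was fitted relative to DMSO. Cytotoxicity was checked by SRB total-protein staining in parallel cultures.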

Read-out in assay [6]: Intercellular Adhesion Molecule 1 (ICAM1), ICAM1 (gene 3383)
Kind of assay: BSK_hDFCGF_ICAM1: BioMAP Diversity Plus: hDFCGF Assay for Intercellular Adhesion Molecule 1 (ICAM1) Biomarker Activity (AID 2284287). The settings on record: primary human foreskin fibroblasts. A digest of the protocol:
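Primary human foreskin fibroblasts (hDFCGF system) dosed with chemical; ICAM-1 quantified by ELISA at 24 h relative to DMSO. Parallel SRB total-protein staining to assess overt cytotoxicity.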

Read-out in assay [7]: TIMP metallopeptidase inhibitor 2 (TIMP2), TIMP2 (gene 7077)
Briefly: BSK_hDFCGF_TIMP2: BioMAP Diversity Plus: hDFCGF Assay for TIMP metallopeptidase inhibitor 2 (TIMP2) Biomarker Activity (AID 2284289). The settings on record: primary human foreskin fibroblasts. A digest of the protocol:
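Primary human foreskin fibroblasts in the hDFCGF system, dosed for 24 h; TIMP-2 level measured by ELISA, fitted in the positive direction against DMSO; cytotoxicity checked in parallel by sulforhodamine B total protein staining.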

Read-out in assay [8]: Thrombomodulin, THBD (gene 7056)
Kind of assay: BSK_LPS_Thrombomodulin: BioMAP Diversity Plus: LPS Assay for Thrombomodulin Biomarker Activity (AID 2284296). Particulars: primary human HUVEC with PBMC. A digest of the protocol: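 Human umbilical vein endothelial cells co-cultured with PBMC and stimulated with LPS; cell-surface thrombomodulin measured by ELISA 24 hours after compound. Gain or loss versus DMSO; cytotoxicity checked by SRB staining in parallel cultures.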

Read-out in a further assay: CD69, CD69 (gene 969)
Briefly: BSK_LPS_CD69: BioMAP Diversity Plus: LPS Assay for CD69 Biomarker Activity (AID 2284303). The settings on record: primary human HUVEC with PBMC. An outline of the steps:
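Human umbilical vein endothelial cells co-cultured with PBMC under LPS stimulation, chemical exposure 24 h; cell-surface CD69 measured by ELISA and fitted in the positive direction versus DMSO.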

Assay [9] can be described thus: CEETOX_H295R_11DCORT: CeeTox H295R High-throughput Steroidogenesis Assay for 11-Deoxycortisol (11DCORT) (AID 2283432).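 On AC50: 11-deoxycortisol secreted into the medium measured by LC-MS/MS.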 The settings on record: actives raise or lower the signal. An outline of the steps:
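Adrenal carcinoma line H295R, run per OECD 456 with minor changes, was forskolin-stimulated (10 uM, 48 h) before a 48 h chemical exposure at 0.1% DMSO. Secreted 11-deoxycortisol was quantified by HPLC-MS/MS.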

A short description of assay [10]: CEETOX_H295R_OHPREG: CeeTox H295R High-throughput Steroidogenesis Assay for OH-Pregnenolone (OHPREG) (AID 2283434). The settings on record: actives raise or lower the signal. A digest of the protocol: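 H295R cells pre-stimulated 48 h with 10 uM forskolin, then exposed 48 h to chemical in 0.1% DMSO. 17alpha-hydroxypregnenolone in medium quantified by MTBE extraction and HPLC-MS/MS; bidirectional fit versus DMSO, viability checked by MTT.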

The nature of assay [11]: CEETOX_H295R_OHPROG: CeeTox H295R High-throughput Steroidogenesis Assay for OH-Progesterone (OHPROG) (AID 2283435).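 On AC50: human adrenal H295R cells primed 48 h with 10 µM forskolin; 17alpha-hydroxyprogesterone secreted into medium measured by HPLC-MS/MS.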 The settings on record: actives raise or lower the signal. An outline of the steps: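 H295R, 10 uM forskolin prestim 48 h; cmpd in 0.1% DMSO 48 h; medium MTBE-extracted, HPLC-MS/MS for OH-progesterone; 7-pt std curve; bidirectional fit vs DMSO; MTT viability, chemicals diluted until viability >/=70%.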

Assay [12] can be described thus: CEETOX_H295R_CORTIC: CeeTox H295R High-throughput Steroidogenesis Assay for Corticosterone (CORTIC) (AID 2283437).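 Further: corticosterone secreted into medium quantified by mass spectrometry.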 Particulars: actives raise or lower the signal. A digest of the protocol: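 H295R adrenal cells prestimulated 48 hours with 10 uM forskolin, then exposed 48 hours to chemical in 0.1% DMSO. Corticosterone in medium measured by HPLC-MS/MS after MTBE extraction; MTT viability in the same wells; bidirectional fit versus DMSO.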

Assay [13] can be described thus: CEETOX_H295R_CORTISOL: CeeTox H295R High-throughput Steroidogenesis Assay for Cortisol (AID 2283438).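 Further: cortisol secreted into medium quantified by LC-MS/MS.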 Particulars: actives raise or lower the signal. A digest of the protocol:
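Forskolin 10 uM 48 h prestim → test cmpd in DMSO (0.1% final) 48 h → medium MTBE-extracted → LC-MS/MS cortisol vs 7-pt std curve. Gain/loss of signal fitted vs DMSO. MTT viability in same wells.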

Assay [14] can be described thus: CEETOX_H295R_DOC: CeeTox H295R High-throughput Steroidogenesis Assay for DOC (AID 2283439). Particulars: actives raise or lower the signal. An outline of the steps: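 Readout: 11-deoxycorticosterone in culture medium by reverse-phase C18 HPLC with ESI+ tandem MS after MTBE extraction. Cells: H295R, forskolin-primed (10 uM, 48 h), chemical-treated 48 h; DMSO 0.1% final. Activity fitted bidirectionally versus DMSO.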

A short description of assay [15]: CEETOX_H295R_PROG: CeeTox H295R High-throughput Steroidogenesis Assay for Progesterone (PROG) (AID 2283442).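 On AC50: human H295R adrenal cells primed with 10 µM forskolin before dosing.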 The settings on record: actives raise or lower the signal. An outline of the steps:
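Progesterone read-out: HPLC-MS/MS on MTBE extracts of conditioned medium after 48 h chemical exposure of forskolin-primed (10 uM, 48 h) H295R cells. Gain or loss of signal was fitted relative to DMSO baseline.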

Assay [16] concerns the target human Phosphoinositide 3-kinase alpha (PI3Ka), PIK3CA (gene 5290) (UniProt P42336). Briefly: NVS_ENZ_hPI3Ka: NovaScreen (NVS) Enzymatic Assay for human Phosphoinositide 3-kinase alpha (PI3Ka) (AID 2283196; active means hit-call score of the fitted dose curve at least 0.9, where 1 is the maximum). A digest of the protocol: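 Chemicals were first screened at 25 uM in duplicate, then hits were run as concentration series up to 50 uM. Enzyme activity was measured by fluorescence after mobility-shift separation, with loss of signal relative to DMSO taken as activity.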

The target in assay [17] is Sodium channel protein type 1 subunit alpha (Rattus norvegicus) (UniProt P04774). Briefly: NVS_IC_rNaCh_site2: NovaScreen (NVS) Ion Channel Assay for rat Sodium Channel, Site 2 (NaCh) (AID 2283322; active means hit-call score of the fitted dose curve at least 0.9, where 1 is the maximum;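 further: hit means loss of radioligand binding signal relative to DMSO so AC50 marks displacement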). A digest of the protocol:
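Membranes: rat forebrain. Format: competitive radioligand displacement, filter separation, scintillation readout, 1 h exposure. Primary screen in duplicate at 25 uM; actives retested in concentration series.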

Assay [18] addresses Glucocorticoid receptor (Homo sapiens) (UniProt P04150). Briefly: NVS_NR_hGR: NovaScreen (NVS) Nuclear Receptor Binding Assay for human Glucocorticoid Receptor (GR) (AID 2283363; active means hit-call score of the fitted dose curve at least 0.9, where 1 is the maximum;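 on AC50: activity is loss of specific radioligand binding signal relative to DMSO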). A digest of the protocol: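 Cell-free radioligand displacement assay on extracted human GR, read 16 h after dosing by filter-based scintillation counting. Screened in duplicate at 25 uM, then concentration series for actives; loss of signal versus DMSO baseline.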

Assay [19] addresses Peroxisome proliferator-activated receptor gamma (Homo sapiens) (UniProt P37231). Kind of assay: NVS_NR_hPPARg: NovaScreen (NVS) Nuclear Receptor Binding Assay for human Peroxisome Proliferator-activated Receptor gamma (PPARg) (AID 2283370; active means hit-call score of the fitted dose curve at least 0.9, where 1 is the maximum). An outline of the steps: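 FP read-out, 2 h post-dose, cell-free extracted receptor protein. Signal loss vs DMSO negative control = binding activity. Single-conc duplicate HTS at 25 uM; concentration-response follow-up for actives.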

Molecules are shown by their SMILES. “And” between values parts separate entries of the source, which are not always exact repeats. Identical values can stand only once. Inconclusive results are not listed. More than one record can exist for a structure, and the calls need not agree. The source made the active and inactive calls. How the source made its calls, unless noted: active means hit-call score of the fitted dose curve at least 0.9, where 1 is the maximum; inactive means score below 0.9.

Glucocorticoid receptor (Homo sapiens), sequence (P04150 whole entry, looked up): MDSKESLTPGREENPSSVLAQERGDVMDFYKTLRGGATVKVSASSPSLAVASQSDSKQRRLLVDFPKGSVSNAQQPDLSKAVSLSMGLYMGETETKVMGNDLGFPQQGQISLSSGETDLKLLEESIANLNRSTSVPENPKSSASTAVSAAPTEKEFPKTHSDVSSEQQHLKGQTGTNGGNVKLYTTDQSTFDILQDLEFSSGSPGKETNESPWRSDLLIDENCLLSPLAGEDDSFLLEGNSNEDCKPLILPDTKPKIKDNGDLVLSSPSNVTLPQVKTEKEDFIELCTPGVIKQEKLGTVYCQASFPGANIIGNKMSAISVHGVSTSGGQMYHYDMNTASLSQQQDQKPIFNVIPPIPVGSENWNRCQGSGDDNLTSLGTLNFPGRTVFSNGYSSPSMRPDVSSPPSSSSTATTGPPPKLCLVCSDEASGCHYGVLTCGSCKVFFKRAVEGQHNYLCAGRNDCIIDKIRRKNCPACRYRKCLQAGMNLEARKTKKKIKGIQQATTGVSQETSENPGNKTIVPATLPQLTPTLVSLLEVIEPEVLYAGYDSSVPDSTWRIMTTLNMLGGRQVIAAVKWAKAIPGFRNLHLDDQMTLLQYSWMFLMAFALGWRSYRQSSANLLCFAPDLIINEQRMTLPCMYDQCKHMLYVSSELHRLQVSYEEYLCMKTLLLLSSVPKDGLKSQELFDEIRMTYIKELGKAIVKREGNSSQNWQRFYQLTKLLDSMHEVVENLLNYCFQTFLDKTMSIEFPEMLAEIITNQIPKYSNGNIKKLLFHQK
Peroxisome proliferator-activated receptor gamma (Homo sapiens), sequence (P37231 whole entry, looked up): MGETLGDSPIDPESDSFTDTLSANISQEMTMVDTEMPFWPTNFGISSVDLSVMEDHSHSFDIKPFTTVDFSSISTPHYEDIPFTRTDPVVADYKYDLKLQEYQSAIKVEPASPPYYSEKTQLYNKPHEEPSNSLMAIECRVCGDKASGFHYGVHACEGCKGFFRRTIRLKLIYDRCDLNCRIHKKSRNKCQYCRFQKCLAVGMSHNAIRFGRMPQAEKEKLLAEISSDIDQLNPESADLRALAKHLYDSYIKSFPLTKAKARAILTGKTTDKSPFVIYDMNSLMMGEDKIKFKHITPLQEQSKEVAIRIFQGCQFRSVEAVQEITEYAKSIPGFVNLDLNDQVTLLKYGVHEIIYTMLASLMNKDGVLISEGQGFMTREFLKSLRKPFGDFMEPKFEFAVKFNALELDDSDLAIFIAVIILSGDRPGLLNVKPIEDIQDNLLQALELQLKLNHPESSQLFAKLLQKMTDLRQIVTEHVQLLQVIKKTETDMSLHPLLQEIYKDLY
human Phosphoinositide 3-kinase alpha (PI3Ka), PIK3CA (gene 5290), sequence (P42336 whole entry, looked up): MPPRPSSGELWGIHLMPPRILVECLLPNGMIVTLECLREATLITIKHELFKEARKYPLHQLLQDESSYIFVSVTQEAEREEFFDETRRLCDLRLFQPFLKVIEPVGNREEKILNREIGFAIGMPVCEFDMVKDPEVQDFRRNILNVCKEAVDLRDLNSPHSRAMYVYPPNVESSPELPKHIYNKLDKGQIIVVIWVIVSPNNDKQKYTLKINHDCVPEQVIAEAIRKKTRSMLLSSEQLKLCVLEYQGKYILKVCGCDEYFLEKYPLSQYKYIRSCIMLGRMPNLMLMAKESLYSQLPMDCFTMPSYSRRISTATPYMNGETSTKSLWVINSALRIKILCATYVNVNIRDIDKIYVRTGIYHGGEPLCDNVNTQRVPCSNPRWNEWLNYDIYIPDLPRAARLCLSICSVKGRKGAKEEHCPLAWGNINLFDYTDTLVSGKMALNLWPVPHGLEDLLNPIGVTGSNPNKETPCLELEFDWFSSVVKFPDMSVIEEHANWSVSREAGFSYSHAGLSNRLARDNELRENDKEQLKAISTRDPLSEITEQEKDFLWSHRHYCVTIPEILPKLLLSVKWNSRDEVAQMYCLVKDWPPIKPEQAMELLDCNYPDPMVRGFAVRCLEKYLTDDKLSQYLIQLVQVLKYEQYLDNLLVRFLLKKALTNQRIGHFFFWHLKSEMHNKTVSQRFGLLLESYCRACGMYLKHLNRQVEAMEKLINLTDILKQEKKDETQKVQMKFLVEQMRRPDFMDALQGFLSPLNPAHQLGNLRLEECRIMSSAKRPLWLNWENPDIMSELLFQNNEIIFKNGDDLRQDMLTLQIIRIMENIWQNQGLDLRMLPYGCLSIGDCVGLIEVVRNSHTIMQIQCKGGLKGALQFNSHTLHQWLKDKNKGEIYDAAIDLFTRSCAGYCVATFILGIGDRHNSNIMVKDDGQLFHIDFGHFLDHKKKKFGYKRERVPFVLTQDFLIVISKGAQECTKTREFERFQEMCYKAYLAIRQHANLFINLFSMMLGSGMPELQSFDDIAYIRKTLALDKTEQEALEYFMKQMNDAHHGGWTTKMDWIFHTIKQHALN

With `CC(C)CCCCCCCOC(=O)c1ccccc1C(=O)OCCCCCCCC(C)C`, the outcome in [1], in [2] and in assay [3] was inactive.

As for `O=[N+]([O-])O`, the outcome is “inactive” in [4]; “inactive” in assay [5]; “inactive” in assay [6]; “inactive” in assay [7]; “inactive” in [8]; “inactive” with CD69, CD69 (gene 969).

In the case of `C=CC(=O)OCCO`, the call in assay [9], in [10], in [11], in assay [12], in assay [13] and in [14] was inactive. Further, the AC50 in assay [15] is 5.27 µM (active).

As to `Oc1ccc(C2(c3ccc(O)cc3)c3ccccc3-c3ccccc32)cc1`, the AC50 was 20 µM (active) in [4]; 3.59 µM (active) and 2.48 µM (active) in assay [5]; 3.15 µM (active) and 2.69 µM (active) in assay [6]; 1.41 µM (active) and 1.34 µM (active) in [7]; 5.13 µM (active) and 5.21 µM (active) in assay [8]; 14.3 µM (active) and 13.1 µM (active) in the assay with CD69, CD69 (gene 969).

Take `ClCC(Cl)Cl`: in [16], the call was inactive.

`CC(C)(C)C(O)C(Oc1ccc(-c2ccccc2)cc1)n1cncn1` (configuration not stated): the outcome in assay [17], in assay [18], in assay [10], in assay [12], in [13] and in [14] was inactive. In addition, the compound was called inactive in [15]. In addition, the AC50 in assay [9] is 0.0464 µM (active); in [11] it was 0.0566 µM (active).

Consider `CC(C)(c1cc(Cl)c(O)c(Cl)c1)c1cc(Cl)c(O)c(Cl)c1`, for which the AC50 in assay [16] is 3.45 µM (active); in [18], 544 nM (active) and 146 nM (active); in assay [19] it was 1.54 µM (active). In [19], the call was inactive.

As to `C[C@]12CC[C@H](O)C[C@H]1CC[C@@H]1[C@@H]2C[C@@H](O)[C@]2(C)[C@@H](C3=CC(=O)OC3)CC[C@]12O`, in assay [17], the call was inactive.

For the origin of these results see PubChem BioAssay (EPA / NIEHS).
